The values below come from the supplement of paper PMC11732987, “Enantioselective OTUD7B fragment discovery through chemoproteomics screening and high-throughput optimisation” (Communications Chemistry, 2025).

What all share (experiment): log2 ratio of Biotin-Ahx-Ub-VS probe labelling (fragment/DMSO); higher = less target engagement (more negative = stronger competition), active = hit call of the paper (q ≤ 0.05, log2 ratio ≤ -1)
Settings in all cases: compound concentration: 200 uM; treatment time: 3 h

Experiment [1] addresses T1, OTUD6B (UniProt Q8N6M0).
T1 sequence (whole entry): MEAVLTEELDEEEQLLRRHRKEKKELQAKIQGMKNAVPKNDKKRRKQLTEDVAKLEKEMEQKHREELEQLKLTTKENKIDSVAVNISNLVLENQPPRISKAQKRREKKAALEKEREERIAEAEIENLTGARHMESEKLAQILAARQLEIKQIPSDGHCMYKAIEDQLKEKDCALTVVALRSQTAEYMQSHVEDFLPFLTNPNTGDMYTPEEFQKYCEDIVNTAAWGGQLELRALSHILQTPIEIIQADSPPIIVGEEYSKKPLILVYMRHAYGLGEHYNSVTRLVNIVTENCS
The essentials: (§1)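 Using Biotin-Ahx-Ub-VS at 0.5 µM final for 1 h, DUBs were labelled in HEK293T lysate (495 µg per sample) that had first been treated in triplicate with fragment at 200 µM or vehicle for 3 h. NeutrAvidin enrichment, LysC and trypsin digestion and diaPASEF LC-MS/MS followed. Spectronaut label-free quantities were global-median-normalised. Values are average log2 fragment/vehicle ratios by unpaired t-test, using proteins with ≥2 unique peptides.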

The target in experiment [2] is T2, OTUD7B (UniProt Q6GQQ9).
T2 sequence (whole entry): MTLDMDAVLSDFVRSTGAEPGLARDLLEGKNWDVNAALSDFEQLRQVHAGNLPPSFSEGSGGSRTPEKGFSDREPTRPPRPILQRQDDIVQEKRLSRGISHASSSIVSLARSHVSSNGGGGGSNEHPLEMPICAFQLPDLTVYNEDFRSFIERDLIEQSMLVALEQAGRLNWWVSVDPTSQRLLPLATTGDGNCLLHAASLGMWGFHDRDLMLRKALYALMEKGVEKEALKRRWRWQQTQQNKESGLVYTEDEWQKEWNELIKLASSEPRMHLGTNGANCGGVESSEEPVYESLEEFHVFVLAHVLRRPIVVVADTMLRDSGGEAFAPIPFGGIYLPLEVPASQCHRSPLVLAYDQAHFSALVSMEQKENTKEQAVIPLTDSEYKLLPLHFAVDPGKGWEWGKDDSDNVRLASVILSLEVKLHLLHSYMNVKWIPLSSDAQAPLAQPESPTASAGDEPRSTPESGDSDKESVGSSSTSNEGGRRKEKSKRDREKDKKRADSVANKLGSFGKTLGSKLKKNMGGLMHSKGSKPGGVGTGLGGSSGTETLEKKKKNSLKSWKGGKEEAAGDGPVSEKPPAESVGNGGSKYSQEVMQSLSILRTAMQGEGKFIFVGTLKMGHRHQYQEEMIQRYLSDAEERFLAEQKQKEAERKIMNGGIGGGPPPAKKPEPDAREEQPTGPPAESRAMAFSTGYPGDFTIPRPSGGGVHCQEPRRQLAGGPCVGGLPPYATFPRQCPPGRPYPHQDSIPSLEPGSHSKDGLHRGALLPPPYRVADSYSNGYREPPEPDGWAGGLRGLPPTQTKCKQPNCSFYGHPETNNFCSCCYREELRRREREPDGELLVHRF
The essentials:
as §1

In experiment [3] the target is PRPF8 (UniProt Q6P2Q9). The essentials:
as §1

The target of experiment [4] is T3, PSMD7 (UniProt P51665).
T3 sequence (whole entry): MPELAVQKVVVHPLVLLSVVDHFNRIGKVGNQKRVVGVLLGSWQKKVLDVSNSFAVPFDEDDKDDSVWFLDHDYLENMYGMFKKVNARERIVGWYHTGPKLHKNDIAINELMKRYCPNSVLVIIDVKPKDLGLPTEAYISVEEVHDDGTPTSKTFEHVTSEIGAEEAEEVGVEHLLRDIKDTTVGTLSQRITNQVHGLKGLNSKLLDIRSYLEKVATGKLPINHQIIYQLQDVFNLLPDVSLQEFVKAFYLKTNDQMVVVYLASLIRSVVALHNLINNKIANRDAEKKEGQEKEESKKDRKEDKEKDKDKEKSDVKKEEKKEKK
The essentials:
as §1

For experiment [5], the target named is UCHL1 (UniProt P09936). The essentials:
as §1

Experiment [6] has as its target T4, UCHL3 (UniProt P15374).
T4 sequence (whole entry): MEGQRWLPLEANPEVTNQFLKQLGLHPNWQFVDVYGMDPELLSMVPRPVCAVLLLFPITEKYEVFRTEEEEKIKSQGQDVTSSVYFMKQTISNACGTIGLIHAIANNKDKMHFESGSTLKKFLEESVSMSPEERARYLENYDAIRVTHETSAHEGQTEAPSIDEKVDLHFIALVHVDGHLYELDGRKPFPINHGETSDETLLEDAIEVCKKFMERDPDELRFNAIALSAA
The essentials:
as §1

Experiment [7] deals with T5, UCHL5 (UniProt Q9Y5K5).
T5 sequence (whole entry): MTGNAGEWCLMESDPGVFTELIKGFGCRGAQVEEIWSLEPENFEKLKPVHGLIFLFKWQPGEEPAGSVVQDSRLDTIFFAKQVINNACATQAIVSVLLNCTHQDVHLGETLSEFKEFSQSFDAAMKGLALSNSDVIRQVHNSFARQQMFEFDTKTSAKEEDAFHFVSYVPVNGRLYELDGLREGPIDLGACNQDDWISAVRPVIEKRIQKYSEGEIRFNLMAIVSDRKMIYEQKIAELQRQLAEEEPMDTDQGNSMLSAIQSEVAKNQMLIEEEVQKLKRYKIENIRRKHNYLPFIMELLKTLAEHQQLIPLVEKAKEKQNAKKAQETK
The essentials: as §1

Experiment [8] has as its target USP10 (UniProt Q14694). The essentials:
as §1

Experiment [9] concerns the target T6, USP15 (UniProt Q9Y4E8).
T6 sequence (whole entry): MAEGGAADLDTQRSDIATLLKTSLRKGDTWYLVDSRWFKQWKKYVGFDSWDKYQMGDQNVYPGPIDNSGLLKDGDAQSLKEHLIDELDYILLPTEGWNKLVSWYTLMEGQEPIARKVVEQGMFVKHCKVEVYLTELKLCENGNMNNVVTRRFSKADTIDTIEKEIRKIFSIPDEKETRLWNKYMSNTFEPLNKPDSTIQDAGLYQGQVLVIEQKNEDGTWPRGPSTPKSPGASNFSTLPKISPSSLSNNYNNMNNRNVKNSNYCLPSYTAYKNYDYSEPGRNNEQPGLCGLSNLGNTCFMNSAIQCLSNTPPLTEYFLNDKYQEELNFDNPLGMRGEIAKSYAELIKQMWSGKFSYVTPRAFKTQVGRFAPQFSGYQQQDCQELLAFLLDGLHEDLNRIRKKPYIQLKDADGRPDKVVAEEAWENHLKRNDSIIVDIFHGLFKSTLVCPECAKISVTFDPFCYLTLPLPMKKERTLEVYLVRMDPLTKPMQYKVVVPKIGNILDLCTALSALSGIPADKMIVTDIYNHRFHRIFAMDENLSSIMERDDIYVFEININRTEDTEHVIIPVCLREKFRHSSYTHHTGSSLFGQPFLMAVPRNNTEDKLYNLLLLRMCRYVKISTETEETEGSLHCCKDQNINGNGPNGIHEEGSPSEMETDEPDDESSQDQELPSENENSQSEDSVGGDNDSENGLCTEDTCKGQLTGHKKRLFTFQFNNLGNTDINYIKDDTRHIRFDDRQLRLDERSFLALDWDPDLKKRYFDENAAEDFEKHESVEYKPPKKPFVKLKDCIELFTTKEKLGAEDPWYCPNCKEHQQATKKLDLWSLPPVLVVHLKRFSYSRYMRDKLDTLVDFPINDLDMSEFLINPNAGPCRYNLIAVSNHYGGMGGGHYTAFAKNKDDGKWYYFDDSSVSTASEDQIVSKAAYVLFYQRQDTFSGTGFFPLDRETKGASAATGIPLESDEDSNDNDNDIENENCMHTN
The essentials:
as §1

Experiment [10] deals with USP16 (UniProt Q9Y5T5). The essentials:
as §1

The structures appear in SMILES notation. Unmarked numbers belong to inactive results.

Chain of USP16 (Q9Y5T5 whole entry, looked up): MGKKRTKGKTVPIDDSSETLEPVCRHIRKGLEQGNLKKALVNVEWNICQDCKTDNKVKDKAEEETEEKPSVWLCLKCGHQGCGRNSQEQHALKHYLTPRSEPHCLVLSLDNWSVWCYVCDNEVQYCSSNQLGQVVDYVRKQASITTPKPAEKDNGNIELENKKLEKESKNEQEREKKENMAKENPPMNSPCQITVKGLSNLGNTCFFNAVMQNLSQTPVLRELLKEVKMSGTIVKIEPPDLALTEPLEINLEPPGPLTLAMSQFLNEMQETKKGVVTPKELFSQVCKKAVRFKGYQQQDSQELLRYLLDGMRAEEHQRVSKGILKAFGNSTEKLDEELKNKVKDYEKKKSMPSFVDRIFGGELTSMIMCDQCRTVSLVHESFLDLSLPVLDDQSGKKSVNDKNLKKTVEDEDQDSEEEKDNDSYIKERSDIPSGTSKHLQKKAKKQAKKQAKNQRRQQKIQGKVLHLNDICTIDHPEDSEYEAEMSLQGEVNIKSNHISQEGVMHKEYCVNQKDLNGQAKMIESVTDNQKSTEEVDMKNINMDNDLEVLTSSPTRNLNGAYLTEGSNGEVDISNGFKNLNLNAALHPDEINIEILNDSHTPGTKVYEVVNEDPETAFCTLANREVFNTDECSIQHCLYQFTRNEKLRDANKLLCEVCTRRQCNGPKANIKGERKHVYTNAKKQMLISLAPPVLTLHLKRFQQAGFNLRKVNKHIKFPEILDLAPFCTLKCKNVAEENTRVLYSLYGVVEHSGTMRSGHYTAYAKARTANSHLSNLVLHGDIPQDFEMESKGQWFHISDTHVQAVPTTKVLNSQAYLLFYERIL
Chain of USP10 (Q14694 whole entry): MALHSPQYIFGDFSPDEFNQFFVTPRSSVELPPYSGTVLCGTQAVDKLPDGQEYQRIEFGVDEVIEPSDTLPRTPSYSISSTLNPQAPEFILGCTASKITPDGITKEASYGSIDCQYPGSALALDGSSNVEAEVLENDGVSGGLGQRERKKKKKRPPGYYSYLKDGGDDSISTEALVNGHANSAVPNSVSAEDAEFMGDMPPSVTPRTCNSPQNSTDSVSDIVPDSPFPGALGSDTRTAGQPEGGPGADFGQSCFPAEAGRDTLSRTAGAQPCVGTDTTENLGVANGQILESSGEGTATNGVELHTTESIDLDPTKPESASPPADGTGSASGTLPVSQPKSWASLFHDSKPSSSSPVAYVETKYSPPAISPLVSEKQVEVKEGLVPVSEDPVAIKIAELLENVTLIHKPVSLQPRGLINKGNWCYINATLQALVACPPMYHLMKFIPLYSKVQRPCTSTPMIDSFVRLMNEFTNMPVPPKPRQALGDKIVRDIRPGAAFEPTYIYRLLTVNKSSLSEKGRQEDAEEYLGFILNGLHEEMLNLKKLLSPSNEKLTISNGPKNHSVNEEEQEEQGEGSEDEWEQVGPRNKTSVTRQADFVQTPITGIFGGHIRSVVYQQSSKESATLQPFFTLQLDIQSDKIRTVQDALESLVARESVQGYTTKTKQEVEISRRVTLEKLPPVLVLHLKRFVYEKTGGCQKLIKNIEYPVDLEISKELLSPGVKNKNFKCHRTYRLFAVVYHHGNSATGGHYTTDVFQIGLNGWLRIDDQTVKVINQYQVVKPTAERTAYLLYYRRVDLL
Chain of UCHL1 (P09936 whole entry, looked up): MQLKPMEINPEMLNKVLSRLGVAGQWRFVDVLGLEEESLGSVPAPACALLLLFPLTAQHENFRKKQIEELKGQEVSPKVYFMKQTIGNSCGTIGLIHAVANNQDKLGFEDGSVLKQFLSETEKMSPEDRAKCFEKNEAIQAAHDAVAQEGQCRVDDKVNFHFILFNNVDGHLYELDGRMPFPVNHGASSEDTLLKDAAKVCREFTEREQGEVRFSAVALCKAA

In the case of `Cc1ccn2cc(CNC(=O)CCl)nc2c1.Cl`, the “log2 ratio of Biotin-Ahx-Ub-VS probe labelling” value (shortened to “log2 ratio”) in [1] is -0.283; in experiment [2], -0.682; in [3] it was 0.0356; in experiment [4], -0.104; in experiment [5], -0.67; in [6], -0.0928. The “log2 ratio” value is -0.311 in experiment [7], 0.0849 in experiment [8], -0.244 in experiment [9] and 0.0424 in [10].

With `O=C(CCl)NCCc1cccc2ccccc12`, the “log2 ratio” value is 0.0475 in experiment [1]; -0.286 in experiment [2]; 0.117 in [3]; 0.0665 in experiment [4]; -0.978 in [5]; 0.331 in [6]. Moreover, the “log2 ratio” value in experiment [7] is -0.029; in [8], -0.0479; in experiment [9], 0.076; in experiment [10], -0.496.

Consider `O=C(CCl)NCC1(c2ccccc2)CC1`, for which the “log2 ratio” value in experiment [1] was -0.042; in [2], -0.82; in experiment [3], -0.155; in experiment [4], -0.151; in experiment [5] it was -1.22 (active); in experiment [6] it was 0.255. The “log2 ratio” value in [7] is -0.245; in experiment [8], 0.00549; in experiment [9] it was -0.107; in experiment [10], 0.0406.

On to `O=C(CCl)N1CCOCC1C1CC1` (stereo not given), for which the “log2 ratio” value in experiment [1] was -0.211; in experiment [2], -0.512; in experiment [3] it was -0.182; in experiment [4], -0.142; in [5], -1.92 (active); in [6] it was 0.225. Moreover, the “log2 ratio” value in [7] is -0.257; in experiment [8] it was -0.0983; in experiment [9] it was -0.122; in experiment [10], -0.345.

With `COc1ccc(Cl)cc1NC(=O)CCl`, the “log2 ratio” value is -0.594 in experiment [1]; -1.29 (active) in experiment [2]; -0.0117 in [3]; -0.241 in [4]; -1.01 (active) in experiment [5]; -0.0348 in [6]. Further, the “log2 ratio” value in [7] was -0.501; in experiment [8], -0.263; in experiment [9], -0.674; in experiment [10] it was -0.286.

For `O=C(CCl)Nc1nnc(CC(F)(F)F)o1`, the “log2 ratio” value is -0.105 in [1]; -0.451 in experiment [2]; 0.0577 in experiment [3]; -0.157 in experiment [4]; -1.5 (active) in [5]; -0.128 in experiment [6]. The “log2 ratio” value was -0.204 in [7], -0.0274 in experiment [8], -0.341 in experiment [9] and 0.0973 in [10].
